Pf growth 48h = P. falciparum growth inhibition at 48 hours (one generation). 310,000 compounds, 5.9% hits. AID 504832. Potency, µM (doses to about 28.7 µM), without a hit: top-dose activity change, negative = inhibition, most hits filed as inhibitors. P. falciparum luciferase growth in erythrocytes, 48 h; also: potency is read from the fitted curve at half-maximal effect; % is scaled to controls: 0 for no effect and ±100 for the full control effect
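First compound was added to culture medium, then infected red cells at 0.1% parasitemia and 2% hematocrit (final). After incubation at 37 C under 5% CO2, luciferase detection reagent was dispensed and light output recorded.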
LASV entry inh = Lassa virus entry inhibition; Lassa virus pseudotype entry inhibition, cell reporter; Potency, µM (series often up to 37.9 µM), inactives show at the highest dose activity change, negative = inhibition, usual class: inhibitors; 300,000 compounds, 1.2% hits; AID 540256; calls by dose curve; tested in HEK293 cells; also: potency is read from the fitted curve at half-maximal effect; % is scaled to controls: 0 for no effect and ±100 for the full control effect; nearly all actives have a fitted effect of over 50% in size
Shiga toxin inh = Shiga toxin inhibition; Vero cells, Shiga toxin protein synthesis inhibition reporter; inhibition, % at 38.7 µM; 290,000 compounds, 9.2% hits; in the data active = inhibition mostly above about 28%, no sharp cut-off; inactive = mostly below about 43%; also: 0% is about no effect
Pf growth 96h = P. falciparum growth inhibition at 96 hour, primary screen for plastid delayed-death inhibitors; Potency, µM (doses to about 28.7 µM), inactives show at the highest dose activity change, negative = inhibition, hits mostly inhibitors; P. falciparum luciferase reporter growth, 96 h; AID 504834; 320,000 compounds, 6.9% hits; also: potency is read from the fitted curve at half-maximal effect; % is scaled to controls: 0 for no effect and ±100 for the full control effect
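Luminescence readout: decreased luciferase signal marks inhibited growth of reporter-expressing P. falciparum in infected red cells (2% hematocrit, 0.05% parasitemia final), exposed to compound two generations (96 h, 37 C, 5% CO2).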
Cycloheximide cs = affects cycloheximide protein synthesis inhibition readout, counter-screen | cell reporter, cycloheximide protein synthesis inhibition counterscreen | max response, % | 300,000 compounds, 12% hits | AID 2314; in the data active = max response mostly above about 13%, no sharp cut-off; inactive = mostly below about 14%; also: read at 38.3 µM for the half of the compounds with a filed dose; 0% is about no effect
MARV entry inh = Marburg virus entry inhibition; Marburg virus pseudotyped entry inhibition, cell reporter; Potency, µM (top dose mostly 37.8 µM), for inactives: at the highest dose activity change, negative = inhibition, most hits filed as inhibitors; 300,000 compounds, 1.8% hits; AID 540276; calls by dose curve; tested in HEK293 cells; also: potency is read from the fitted curve at half-maximal effect; % is scaled to controls: 0 for no effect and ±100 for the full control effect
An asterisk follows results filed as active; ? = inconclusive; . = no result shown; [ ] = remark or other dose. Shown are actives, neighbours in structure and some others; about 19% of the full set was active somewhere. Unless noted, calls follow the shape of the dose curve; as a rule, active = well fitted inhibition curve with a large enough effect; inconclusive = small, poorly fitted or top-dose-only effect, or another doubt; inactive = no such curve, though single readings can be large or run the other way.

SMILES	Pf growth 48h	LASV entry inh	Shiga toxin inh	Pf growth 96h	Cycloheximide cs	MARV entry inh
O=C(COc1ccc(/C=N/NC(=O)c2ccccc2Br)cc1)Nc1ccccc1	?	?	1	-28%	6	?
CCN(C(=O)CSc1nc2cc(C(=O)OC)ccc2c(=O)n1Cc1ccco1)c1cccc(C)c1	4.7µM*	?	-1	-7%	-2	?
O=C(N/N=C/c1cccnc1)c1ccccc1Cl	15%	.	61*	-20%	17*	.
CCOC(=O)N1CCN(C(=O)c2oc3ccc(S(=O)(=O)N4CC(C)CC(C)C4)cc3c2C)CC1 (stereo not drawn)	?	14%	-11	.	-3	?
CCc1ccc(-c2ccc3nnc(SC)n3n2)cc1	5%	.	17	16%	22*	.
CCN(CC)S(=O)(=O)c1ccc2c(c1)C(=NO)c1cc(S(=O)(=O)N(CC)CC)ccc1-2	9.3µM*	?	26	8.3µM*	1	?
O=C(Nc1cccc(-c2cn3ccccc3n2)c1)c1cccc(Cl)c1	?	?	-10	?	10	?
O=C(N/N=C/c1c[nH]c2ccccc12)c1cccc(Cl)c1	17%	.	46*	?	47*	.
Cc1ccc(S(=O)(=O)N2CCC(=O)N(C(COCc3cccc(C)c3)C(C)C)CC2)cc1 (stereo not drawn)	10µM*	-11%	-12	13µM*	-3	-20%
O=C(Oc1ccccc1)N1CCCC1	40%	.	1	50%	-3	.
CCCC(c1nnnn1Cc1ccccc1)N1CCN(c2ccccc2OC)CC1 (stereo not drawn)	-21%	-24%	-9	?	-5	-13%
COc1ccc(NC(=O)Nc2c[nH]c(=O)[nH]c2=O)cc1	.	7%[46.1 µM]	-2	2.6µM*	5	3%[46.1 µM]
CCC(=O)N1CCN(c2ccccc2NC(=O)Cc2ccccc2)CC1	10µM*	3%	42	-2%	14	-3%
C/C(=N\NC(=O)c1c(Cl)cnn1C)c1cccc(NC(=O)COc2ccccc2)c1	-10%	?	24	-22%	16*	?
O=C(Cc1ccccc1[N+](=O)[O-])NCCc1ccc(F)cc1	3%	.	3	36%	1	.
O=C(N/N=C/c1cccnc1)c1ccccc1Br	18%	23%	47	-4%	12	-6%
CN(Cc1ccccc1)C(=O)c1ccccc1NC(=O)c1ccco1	2%	8%	23	-8%	1	3%
CN(C)S(=O)(=O)N1CCC(Oc2cccc(C(=O)NC3CCCCC3)c2)CC1	-17%	?	24	6%	28	-10%[46.1 µM]
CCN(CC)C(=O)CSc1nc2cc3c(cc2c(=O)n1Cc1ccc2c(c1)OCO2)OCO3	?	-3%	-11	.	-2	0%
CCc1ccc(C(C(=O)NC(C)(C)CC)N(Cc2ccco2)C(=O)Cn2nnc3ccccc32)cc1 (stereo not drawn)	12µM*	-18%	16	16%	-1	?
O=C(CC1C(=O)NCCN1Cc1ccc(-c2ccccc2)cc1)NCCc1ccccn1 (stereo not drawn)	0%	?	34	15%	16	19%[46.1 µM]
O=C(NC12CC3CC(CC(C3)C1)C2)c1cc2nc(-c3ccco3)cc(C(F)(F)F)n2n1	.	?	-9	-2%	-5	?
C=CCN1C(=O)c2ccccc2Sc2ccc(C(=O)N3CCC4(CC3)OCCO4)cc21	?	-5%	-14	10µM*	-2	-16%
O=[N+]([O-])c1ccc(Cl)cc1N/N=C/c1ccncc1	8%	.	-4	-28%	1	.
CCc1ccc(CNC(=O)C2CC(=O)N(C3CCCC3)C2)cc1 (stereo not drawn)	-14%	.	-9	2.6µM*	-7	.
SMILES	Pf growth 48h	LASV entry inh	Shiga toxin inh	Pf growth 96h	Cycloheximide cs	MARV entry inh
CC(C)Cc1nnc(NC(=O)CN2C(=O)NC3(CC(C)CC(C)(C)C3)C2=O)s1 (stereo not drawn)	?	-7%	.	17µM*	.	-10%
O=C(N/N=C/c1ccc(OC(=O)c2ccccc2Br)cc1)c1ccccn1	7%	?	-16	?	-3	8%
Clc1ccccc1/C=N/c1cc(-c2ccccc2)nn1-c1ccccc1	?	-1%	52*	30%	33*	-5%
Cc1onc(-c2c(F)cccc2Cl)c1C(=O)N1C=CC(C(F)(F)Cl)=NCC1	-2%	5%	-10	0%	-3	10%
O=C(CCn1c(=O)oc2ccccc21)N1CCOCC1	4%	17%	-4	?	-5	?
CCOC(=O)c1ccc(NC(=S)NCCCN2CCCCC2)cc1	-26%	1%	-14	0%	-4	?
CCOc1ccc(CCNC(=O)C(C)n2nc(C)c3c(C)n(-c4ccccc4)nc3c2=O)cc1 (stereo not drawn)	?	-11%[46.1 µM]	-4	13µM*	-7	-18%[46.1 µM]
CCN(CC)CCOc1ccc2c(c1)C(=NO)c1cc(OCCN(CC)CC)ccc1-2	6.6µM*	10µM*	-20	1.9µM*	-1	2.6µM*
O=S(=O)(Nc1cccc(Cl)c1)c1ccc(-n2cccn2)cc1	3%	.	9	?	-5	.
COc1ccc(CNC(=O)C2CC(=O)N(C3CCCC3)C2)cc1 (stereo not drawn)	16%	23%[46.1 µM]	-12	50%	-3	-6%[46.1 µM]
Cc1ccc(S(=O)(=O)N2CCC(=O)N(C(COCc3cccc(C(F)(F)F)c3)C(C)C)CC2)cc1 (stereo not drawn)	?	?	9	10µM*	-3	13µM*
CCOCCCn1c(SCC(=O)Nc2ccccc2CC)nc2ccccc2c1=O	.	-12%[46.1 µM]	.	.	.	.
COc1cccc(N2CCN(C(=O)c3ccc4ccccc4c3)CC2)c1	45%	-29%	.	?	.	?
CCOc1ccccc1NC(=O)c1cc(-c2ccccn2)nc2ccccc12	15µM*	.	.	?	.	.
Cc1cc(C)cc(NC(=O)CN2C(=O)c3ccccc3Sc3ccc(C(=O)N4CCOCC4)cc32)c1	.	-9%[46.1 µM]	.	.	.	.
CC1=C(C(=O)Nc2ccc(C)cc2C)C(c2cccs2)n2nc(SCc3cccc(C)c3)nc2N1 (stereo not drawn)	.	17%[46.1 µM]	.	.	.	-13%[46.1 µM]
O=C(N/N=C\c1cccnc1)c1ccc(Cl)cc1Cl	-15%	.	54*	?	31*	.
COc1ccc(N=Nc2nc3cc(Br)c(Br)cc3n2C)c(OC)c1	10µM*	-7%	35*	?	34*	-2%
Cc1cc(NC(=O)CCC(=O)N(c2cccnc2)C(C(=O)NC2CCCC2)c2ccccc2)no1 (stereo not drawn)	-20%	4%	-8	29%	-4	?

Source: PubChem (National Center for Advancing Translational Sciences (NCATS))
